Data on eight compounds can be found in PubChem BioAssay (NCATS).

Experiment [1] can be described thus: High-throughput drug toxicity screening in the BPDCN cell line Gen2.2 (AID 1224824; call rule not given here;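 further: cells exposed to compounds for 48 h before reading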). The settings on record: Gen2.2 BPDCN cells; at 45.8 µM (top of the series) unless noted. In short, it runs like this: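 Readout is ATP luminescence from Gen2.2 cells after two days of drug exposure in serum-containing medium at 37 °C. Values express percent activity, with vehicle defining full signal and 9.2 uM bortezomib defining zero.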

Experiment [2] is described as follows: High-throughput drug toxicity screening in the BPDCN cell line Cal-1 (AID 1224825; call rule not given here). The settings on record: Cal-1 BPDCN cell viability, qHTS; at 45.8 µM (top of the series) unless noted. In short, it runs like this:
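Cal-1 cells, 500 per well in phenol-red-free RPMI with 10% FBS, exposed to compounds for 48 hours at 37C, 5% CO2. Viability read by CellTiter-Glo luminescence; percent activity normalized to DMSO (100%) and 9.2 uM bortezomib final (0%).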

Experiment [3] can be described thus: qHTS assay for measurement of the activity of small molecule inhibitors on Zika virus induced Caspase-3 activity in human iPSC derived neural progenitor cells (hNPCs) (AID 1224857). Further: % of control where 0% means no effect; nearly all actives have a fitted effect of over 65% in size. In short, it runs like this: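 Human iPSC-derived neural progenitor cells pretreated 1 hr with compounds, then infected with Zika virus (2 FFU/cell) for 6 hours at 37 C. Caspase-3/7 measured by Caspase-Glo luminescence; % inhibition calculated from induction scaled to uninfected (0%) and infected (100%) wells.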

Experiment [4] in a line: qHTS assay for measurement of the activity of small molecule inhibitors on Zika virus induced Caspase-3 activity in human astrocytoma cells (AID 1224859).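 Further: plate controls were ZIKV-infected untreated cells for no effect and uninfected cells for full effect.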 In short, it runs like this: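 SNB-19 astrocytoma cells, 250/well, pretreated 1 h with compounds, then Zika virus at 2 FFU/cell for 6 h at 37 C; Caspase-Glo 3/7 luminescence after 30 min; percent inhibition normalised to uninfected and infected controls.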

The nature of experiment [5]: qHTS Screen of the MIPE 4.0 Collection Against Ewings Sarcoma (RDES) (AID 1259252). Further: nearly all actives have a fitted effect of over 35% in size. Further: potency means the concentration at half of the fitted maximal effect. The gist of the method:
(§1)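 Viability screen: 48 h incubation at 37C, 95% humidity, 5% CO2 with serially titrated compound, followed by CellTiter-Glo readout.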

Experiment [6] is described as follows: qHTS Screen of the MIPE 4.0 Collection Against Ewings Sarcoma (TC71) (AID 1259253). Further: nearly all actives have a fitted effect of over 40% in size. Further: potency means the concentration at half of the fitted maximal effect. The gist of the method:
as §1

Experiment [7] is described as follows: qHTS Screen of the MIPE 4.0 Collection Against Ewings Sarcoma (EW8) (AID 1259255). Further: nearly all actives have a fitted effect of over 35% in size. Further: potency means the concentration at half of the fitted maximal effect.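 On viability: 100% = DMSO-treated cells and 0% = medium-only wells without cells.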 The gist of the method:
as §1

Experiment [8] can be described thus: qHTS Screen of the MIPE 4.0 Collection Against Ewings Sarcoma (TC32) (AID 1259256). Further: nearly all actives have a fitted effect of over 45% in size. Further: potency means the concentration at half of the fitted maximal effect. The gist of the method: as §1
A short description of experiment [9]: qHTS profiling of the MIPE4 collection as inhibitors of Plasmodium falciparum (DD2) proliferation (Rep 2) (AID 743346; call rule not given here). Particulars: P. falciparum Dd2 in erythrocytes, SYBR Green DNA, 72 h; at 28.5 µM (top of the series) unless noted. The gist of the method:
(§2)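 Erythrocytes infected with P. falciparum (0.3% parasitemia, 2.5% hematocrit) incubated with compounds 72 h at 37 C, 5% CO2. Lysis with saponin/Triton buffer containing SYBR Green I, overnight at room temperature in the dark; DNA fluorescence (485/535 nm) normalised to 0.29 uM artemisinin and DMSO.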

Experiment [10] is described as follows: qHTS profiling of the MIPE4 collection as inhibitors of Plasmodium falciparum (HB3) proliferation (AID 743347; call rule not given here;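 further: plate controls were DMSO vehicle wells for no effect and artemisinin wells for full effect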). The settings on record: P. falciparum HB3 in erythrocytes, SYBR Green DNA, 72 h; at 28.5 µM (top of the series) unless noted. In short, it runs like this:
as §2

Results filed as inconclusive are left out. Calls of active or inactive are those of the source. Unless noted, the call rests on the fitted dose curve; in most records, active means well fitted inhibition curve with a large enough effect; inconclusive means small, poorly fitted or top-dose-only effect; inactive means no such curve, though single readings can be large or run the other way.

With `Cc1onc(-c2ccccc2)c1C(=O)N[C@@H]1C(=O)N2[C@@H](C(=O)O)C(C)(C)S[C@@H]12`, the cell viability, % of control (lower = more cytotoxic) in [1] turned out to be 73.2%. In addition, the viability (% of control) in [2] was 120%. Moreover, the Potency entry in experiment [3], in experiment [4], in [5], in experiment [6], in experiment [7] and in [8] was “inactive” each time.

Take `C#CCC(Cc1cnc2nc(N)nc(N)c2n1)c1ccc(C(=O)N[C@@H](CCC(=O)O)C(=O)O)cc1` (stereo not given in full): the parasite growth, % of control (lower = inhibition) in experiment [9] came to 9.31%. This compound also displayed a growth, % of control in experiment [10] of 18%. In addition, the cell viability, % of control (lower = more cytotoxic) in experiment [1] is 51.7%. For the same compound, the viability (% of control) in experiment [2] amounted to 36.9%. The Potency entry in [3] and in experiment [4] was “inactive” throughout. Further, the Potency in [5] is 0.0372 µM (active); in experiment [6], 0.0372 µM (active); in [7] it was 0.0372 µM (active); in [8], 0.0332 µM (active).

Regarding `NC(=O)c1ncn([C@@H]2O[C@H](CO)[C@@H](O)[C@@H]2O)c1N`, the parasite growth, % of control (lower = inhibition) in [9] was found to be 95.2%. The growth, % of control in experiment [10] was 68.2%. Besides, the cell viability, % of control (lower = more cytotoxic) in [1] was determined as 191%. Also, the viability (% of control) in experiment [2] was 112%. The Potency entry in experiment [3], in experiment [4], in [5], in [6], in experiment [7] and in [8] was “inactive” in each case.

Turning to `Cc1noc(-c2ccc(CSCCC(=O)O)cc2)c1NC(=O)OC(C)c1ccccc1Cl` (stereo not given), the parasite growth, % of control (lower = inhibition) in experiment [9] came out at 49.9%. In addition, the growth, % of control in experiment [10] amounted to 61.1%. Besides, the cell viability, % of control (lower = more cytotoxic) in experiment [1] stood at 157%. Moreover, the viability (% of control) in experiment [2] was 103%. In addition, the Potency result in experiment [3], in experiment [4], in experiment [5], in experiment [6], in [7] and in experiment [8] was “inactive” each time.

On to `C=CC(=O)Nc1cccc(Nc2nc(NC3CCC(N(C)C)CC3)nc3c2ncn3C(C)C)c1` (stereo not given), for which the parasite growth, % of control (lower = inhibition) in [9] is 35.4%. The same compound registered a growth, % of control in experiment [10] of 4.69%. In addition, in experiment [1], the cell viability, % of control (lower = more cytotoxic) is 5.58%. Also, in [2], the viability (% of control) was 2.19%. Further, the Potency entry in experiment [3] and in experiment [4] was “inactive” each time. In addition, the Potency in experiment [5] is 0.0148 µM (active); in [6] it was 0.469 µM (active); in [7], 0.526 µM (active); in experiment [8] it was 0.418 µM (active).

Consider `CC(=O)N[C@H]1[C@@H]([C@H](O)[C@H](O)CO)OC(C(=O)O)=C[C@@H]1N=C(N)N`, for which the cell viability, % of control (lower = more cytotoxic) in experiment [1] was 114%. Also, the viability (% of control) in experiment [2] is 124%. Moreover, the Potency entry in experiment [3], in experiment [4], in experiment [5], in experiment [6] and in [7] was “inactive” each time.

In experiment [9], `CN(C)c1ccc(C(=O)NCCCCCCC(=O)NO)cc1` yielded a parasite growth, % of control (lower = inhibition) of 8.85%. The same compound displayed a growth, % of control in experiment [10] of 2.69%. For the same compound, in [1], the cell viability, % of control (lower = more cytotoxic) was 15.8%. In addition, in experiment [2], the viability (% of control) is 4.88%. The Potency entry in [3] and in experiment [4] was “inactive” throughout. Also, the Potency in experiment [5] is 0.662 µM (active); in [6], 0.59 µM (active); in experiment [7], 0.526 µM (active); in experiment [8], 0.296 µM (active).

Compound `Cn1cnc2c(F)c(Nc3ccc(Br)cc3F)c(C(=O)NOCCO)cc21` gave a parasite growth, % of control (lower = inhibition) in experiment [9] of 76.8%. Also, the growth, % of control in experiment [10] was determined as 84.6%. Moreover, the cell viability, % of control (lower = more cytotoxic) in [1] turned out to be 4.85%. Further, the viability (% of control) in experiment [2] was determined as 56.4%. Further, the Potency entry in experiment [3], in [4], in experiment [5], in [6], in experiment [7] and in experiment [8] was “inactive” throughout.
